Results on five molecules are retold here after PubChem BioAssay.

The source made the active and inactive calls.

For assay [1], the system named is PRMT1 (protein arginine N-methyltransferase 1). Put plainly: small molecules binding arginine methyltransferase PRMT1 – biochemical, small-molecule microarray, 635 nm fluorescence, primary screen (AID 1088).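 Further: binding of Prmt1 protein to compounds spotted on small-molecule microarray slides.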 The conditions noted are these: higher = more signal.
A short description of assay [2]: growth effects on S. cerevisiae YJM789 – YJM789 clinical isolate, OD600, 24 h, basal, primary screen (AID 1089).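 Further: growth of clinical yeast isolate S. cerevisiae YJM 789 seeded 1000 cells per well; test concentration not given here.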 Particulars: higher = more signal, called active from +8 up or from −8 down.
The nature of assay [3]: S. pombe growth modifiers, basal conditions – strain 972, OD600, 24 h, no modulator, primary screen (AID 1090).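 Further: basal condition with compound alone and no growth modifier present; test concentration not given here.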 The conditions noted are these: S. pombe 972 growth, higher = more signal, called active from +8 up or from −8 down.
Assay [4] can be described thus: budding yeast growth modifiers under rapamycin – strain BY4716, OD600, 96 h, primary screen (AID 1091). Further: test concentration not given here. The conditions noted are these: S. cerevisiae BY4716 + rapamycin, higher = more signal, called active from +8 up or from −8 down.
In assay [5] the target is Torsin-1A-interacting protein 2 (Homo sapiens) (UniProt Q8NFQ8). The experiment in a line: small molecules binding lysate-expressed LULL1 – cell lysate, human LULL1 lysate, 635/667 nm fluorescence, primary screen (AID 1092).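 Further: probe is lysate of COS7 cells overexpressing human LULL1; score merges per-feature 667 nm fluorescence with signal-to-noise.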 Particulars: small-molecule microarray, hLULL1 lysate binding, 635 nm fluorescence; higher = more signal.
Chain of Torsin-1A-interacting protein 2 (Homo sapiens) (Q8NFQ8 whole entry, looked up): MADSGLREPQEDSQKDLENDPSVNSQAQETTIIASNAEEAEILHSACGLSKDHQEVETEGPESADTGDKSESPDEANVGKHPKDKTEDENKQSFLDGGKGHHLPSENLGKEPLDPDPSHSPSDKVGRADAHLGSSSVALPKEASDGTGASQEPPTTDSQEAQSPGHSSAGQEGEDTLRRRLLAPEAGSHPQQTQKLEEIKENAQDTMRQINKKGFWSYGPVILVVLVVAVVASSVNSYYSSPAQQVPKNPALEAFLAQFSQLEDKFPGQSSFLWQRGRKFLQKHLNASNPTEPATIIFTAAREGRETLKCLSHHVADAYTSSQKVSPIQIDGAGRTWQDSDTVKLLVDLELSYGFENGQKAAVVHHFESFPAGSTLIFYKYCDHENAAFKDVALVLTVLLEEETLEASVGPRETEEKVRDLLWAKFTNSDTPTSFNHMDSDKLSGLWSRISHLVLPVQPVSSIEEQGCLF
Assay [6] is described as follows: optical density change of DRC41 E. coli – strain DRC41, OD650, 24 h, E. coli filamentation project, primary screen (AID 1093).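 Further: MC1000 strain lacking acrAB efflux and sulA so SOS filamentation is blocked; test concentration not given here.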 Particulars: E. coli DRC41 growth, higher = more signal, called active from +8 up or from −8 down.
Assay [7] in a line: probe aLefty2 binding to arrayed compounds – biochemical, biotinylated probe, 635/667 nm fluorescence, primary screen (AID 1094).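 Further: score merges spot fluorescence near 667 nm with spot signal-to-noise ratio.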 The conditions noted are these: small-molecule microarray, higher = more signal.
The test system of assay [8] is Noggin (protein binding on small-molecule microarray). The experiment in a line: small molecules binding Noggin protein – biochemical, 635/667 nm fluorescence, primary screen (AID 1095).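 Further: score merges 667 nm feature fluorescence with signal to noise over triplicate slides.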 The conditions noted are these: 635 nm fluorescence, higher = more signal.
Assay [9] deals with Neurogenic locus notch homolog protein 3 (Homo sapiens) (UniProt Q9UM47). The experiment in a line: small molecules binding NOTCH3 protein – biochemical, 635/667 nm fluorescence, primary screen (AID 1096). Particulars: small-molecule microarray, 635 nm fluorescence, higher = more signal.
Chain of Neurogenic locus notch homolog protein 3 (Homo sapiens) (Q9UM47 whole entry, looked up): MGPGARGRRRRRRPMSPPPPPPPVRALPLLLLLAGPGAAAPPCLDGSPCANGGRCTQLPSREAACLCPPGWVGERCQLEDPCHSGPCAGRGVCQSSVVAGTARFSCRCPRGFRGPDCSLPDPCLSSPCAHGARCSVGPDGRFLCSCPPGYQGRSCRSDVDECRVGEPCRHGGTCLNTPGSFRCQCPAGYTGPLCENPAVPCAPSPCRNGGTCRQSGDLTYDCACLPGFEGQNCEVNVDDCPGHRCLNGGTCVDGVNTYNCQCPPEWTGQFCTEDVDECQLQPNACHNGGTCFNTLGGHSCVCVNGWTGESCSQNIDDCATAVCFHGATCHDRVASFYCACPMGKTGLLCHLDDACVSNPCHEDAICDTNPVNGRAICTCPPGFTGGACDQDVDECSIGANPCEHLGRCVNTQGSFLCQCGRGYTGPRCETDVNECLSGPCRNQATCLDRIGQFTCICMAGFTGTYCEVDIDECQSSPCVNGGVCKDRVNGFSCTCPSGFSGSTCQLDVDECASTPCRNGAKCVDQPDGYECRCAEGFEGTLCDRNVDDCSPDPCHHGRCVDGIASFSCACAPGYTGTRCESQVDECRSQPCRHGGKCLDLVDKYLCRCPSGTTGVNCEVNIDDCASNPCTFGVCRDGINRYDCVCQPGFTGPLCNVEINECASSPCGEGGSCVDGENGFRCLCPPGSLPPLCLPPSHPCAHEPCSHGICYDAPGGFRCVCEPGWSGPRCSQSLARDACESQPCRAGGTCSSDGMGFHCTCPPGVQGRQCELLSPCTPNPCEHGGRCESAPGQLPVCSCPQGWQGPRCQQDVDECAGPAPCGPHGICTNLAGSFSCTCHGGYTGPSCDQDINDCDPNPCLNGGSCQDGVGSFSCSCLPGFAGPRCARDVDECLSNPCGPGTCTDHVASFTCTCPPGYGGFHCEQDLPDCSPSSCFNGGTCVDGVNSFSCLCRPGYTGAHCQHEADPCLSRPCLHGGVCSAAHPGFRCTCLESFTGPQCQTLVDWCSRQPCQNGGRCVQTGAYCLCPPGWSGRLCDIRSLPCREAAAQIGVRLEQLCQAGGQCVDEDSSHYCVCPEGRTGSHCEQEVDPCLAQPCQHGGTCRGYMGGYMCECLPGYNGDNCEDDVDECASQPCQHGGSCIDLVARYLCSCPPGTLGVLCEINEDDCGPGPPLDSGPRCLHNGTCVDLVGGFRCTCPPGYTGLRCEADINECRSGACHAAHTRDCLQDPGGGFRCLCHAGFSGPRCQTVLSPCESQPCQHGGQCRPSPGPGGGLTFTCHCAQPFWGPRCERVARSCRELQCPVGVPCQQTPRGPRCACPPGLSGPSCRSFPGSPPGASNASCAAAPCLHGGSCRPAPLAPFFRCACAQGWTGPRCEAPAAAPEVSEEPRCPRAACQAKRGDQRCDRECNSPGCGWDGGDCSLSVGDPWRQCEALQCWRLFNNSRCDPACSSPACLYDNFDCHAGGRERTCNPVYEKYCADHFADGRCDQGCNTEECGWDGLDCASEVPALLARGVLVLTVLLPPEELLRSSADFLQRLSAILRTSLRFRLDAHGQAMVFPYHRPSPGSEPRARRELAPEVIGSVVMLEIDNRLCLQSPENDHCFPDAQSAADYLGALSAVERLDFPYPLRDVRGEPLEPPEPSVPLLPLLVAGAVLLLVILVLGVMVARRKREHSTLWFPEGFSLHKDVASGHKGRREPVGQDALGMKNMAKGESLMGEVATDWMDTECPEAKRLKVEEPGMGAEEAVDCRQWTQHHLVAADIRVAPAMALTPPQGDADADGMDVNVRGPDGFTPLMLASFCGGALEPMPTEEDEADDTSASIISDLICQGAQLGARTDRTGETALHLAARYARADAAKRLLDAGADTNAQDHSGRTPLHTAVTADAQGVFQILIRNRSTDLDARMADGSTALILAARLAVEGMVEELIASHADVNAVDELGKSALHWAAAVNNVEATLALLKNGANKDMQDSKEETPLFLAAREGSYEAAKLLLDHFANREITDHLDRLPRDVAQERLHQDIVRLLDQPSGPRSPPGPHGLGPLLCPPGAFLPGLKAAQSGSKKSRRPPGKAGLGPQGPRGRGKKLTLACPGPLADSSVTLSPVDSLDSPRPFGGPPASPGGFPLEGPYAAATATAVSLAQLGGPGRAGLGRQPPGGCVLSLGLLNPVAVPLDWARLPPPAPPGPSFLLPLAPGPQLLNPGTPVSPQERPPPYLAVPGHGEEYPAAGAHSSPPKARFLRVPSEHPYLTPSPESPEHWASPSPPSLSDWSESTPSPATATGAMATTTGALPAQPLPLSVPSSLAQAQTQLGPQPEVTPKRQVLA
The nature of assay [10]: probe aEGFR binding to arrayed compounds – biochemical, biotinylated probe, 635/667 nm fluorescence, primary screen (AID 1097).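 Further: probe is a biotinylated anti-EGFR antibody binding compounds printed on slides; score combines fluorescence near 667 nm and signal to noise of each spot.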 Particulars: small-molecule microarray, higher = more signal.
For assay [11], the system named is Plasmodium falciparum Sir2 (PF13_0152, Sir2A). Put plainly: Plasmodium falciparum Sir2A binding compounds – biochemical, small-molecule microarray, 635 nm fluorescence, primary screen (AID 1098).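 Further: score merges spot fluorescence intensity with its signal-to-noise ratio.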 Particulars: fluorescence 635 nm, higher = more signal.
Assay [12] is described as follows: probe aDKK1 binding to arrayed compounds – biochemical, biotinylated probe, 635/667 nm fluorescence, primary screen (AID 1099).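 Further: score merges 667nm spot fluorescence with signal to noise across triplicate slides; reference of the scale not given here.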 Particulars: small-molecule microarray, higher = more signal.
Assay [13] is described as follows: probe aCHRDL2 binding to arrayed compounds – biochemical, biotinylated probe, 635/667 nm fluorescence, primary screen (AID 1100). The conditions noted are these: small-molecule microarray, higher = more signal.
Assay [14] in a line: change in splice reporter luminescence, either direction, cell-based, HEK293, spliceosome inhibition project, primary screen (AID 1101).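 Further: HEK293 cells carrying a splicing-competent luciferase reporter gene; test concentration not given here.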 Particulars: HEK293 splicing luciferase reporter, 24 h, higher = more signal, called active from +8 up or from −8 down.
Assay [15] concerns the target Fibroblast growth factor 10 (Homo sapiens) (UniProt O15520). The experiment in a line: compounds binding fibroblast growth factor 10 – biochemical, small-molecule microarray, 635 nm fluorescence, primary screen (AID 1102). The conditions noted are these: FGF10 binding, fluorescence 635 nm, higher = more signal.
Assay [16] concerns glycogen synthase kinase-3 (GSK3A per assay name; protocol says GSK3B). Put plainly: compounds binding glycogen synthase kinase-3 – biochemical, small-molecule microarray, 635 nm fluorescence, GSK3A, primary screen (AID 1103). Further: the record names both GSK3A and GSK3B. Particulars: fluorescence 635 nm, higher = more signal.
In assay [17] the target is Epidermal growth factor receptor (Homo sapiens) (UniProt P00533). Put plainly: compounds binding epidermal growth factor receptor – biochemical, small-molecule microarray, 635 nm fluorescence, primary screen (AID 1104).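 Further: score merges 667 nm emission intensity with spot signal to noise over triplicate slides.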 The conditions noted are these: EGFR binding, higher = more signal.
Chain of Epidermal growth factor receptor (Homo sapiens) (P00533 whole entry, looked up): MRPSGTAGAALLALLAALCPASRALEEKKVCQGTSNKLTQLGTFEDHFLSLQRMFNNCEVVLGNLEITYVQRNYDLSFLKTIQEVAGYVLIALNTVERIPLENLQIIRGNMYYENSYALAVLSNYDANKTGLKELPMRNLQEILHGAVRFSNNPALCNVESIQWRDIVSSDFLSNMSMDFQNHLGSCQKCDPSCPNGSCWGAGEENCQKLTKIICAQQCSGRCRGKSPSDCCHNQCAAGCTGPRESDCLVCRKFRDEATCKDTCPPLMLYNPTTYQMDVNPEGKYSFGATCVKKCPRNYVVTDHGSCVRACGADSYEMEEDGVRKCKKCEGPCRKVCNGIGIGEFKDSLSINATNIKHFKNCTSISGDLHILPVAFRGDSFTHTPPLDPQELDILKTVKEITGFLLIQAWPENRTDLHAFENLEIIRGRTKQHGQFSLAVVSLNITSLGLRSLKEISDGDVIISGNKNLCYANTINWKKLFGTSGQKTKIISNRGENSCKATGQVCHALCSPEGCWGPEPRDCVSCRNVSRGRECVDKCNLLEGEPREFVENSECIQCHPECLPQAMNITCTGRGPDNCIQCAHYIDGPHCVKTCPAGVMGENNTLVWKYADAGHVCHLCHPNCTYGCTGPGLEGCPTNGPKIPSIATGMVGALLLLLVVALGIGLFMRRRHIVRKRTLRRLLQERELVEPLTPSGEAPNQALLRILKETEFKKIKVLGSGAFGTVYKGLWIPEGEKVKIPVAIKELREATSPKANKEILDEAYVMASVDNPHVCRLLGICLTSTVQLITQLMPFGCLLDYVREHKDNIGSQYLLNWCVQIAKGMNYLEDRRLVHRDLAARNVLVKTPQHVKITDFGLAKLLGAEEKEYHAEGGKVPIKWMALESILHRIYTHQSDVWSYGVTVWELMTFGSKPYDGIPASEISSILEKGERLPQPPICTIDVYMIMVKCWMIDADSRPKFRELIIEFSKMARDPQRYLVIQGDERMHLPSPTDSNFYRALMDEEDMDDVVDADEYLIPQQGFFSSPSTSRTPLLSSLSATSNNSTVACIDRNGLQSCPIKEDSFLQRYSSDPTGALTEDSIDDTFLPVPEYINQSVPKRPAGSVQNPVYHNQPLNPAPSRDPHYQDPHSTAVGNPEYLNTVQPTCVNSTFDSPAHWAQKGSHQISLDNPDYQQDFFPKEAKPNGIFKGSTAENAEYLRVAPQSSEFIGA
Assay [18] deals with Follistatin-related protein 3 (Homo sapiens) (UniProt O95633). Put plainly: compounds binding follistatin-related protein 3 – biochemical, small-molecule microarray, 635 nm fluorescence, primary screen (AID 1105).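 Further: score merges emission near 667 nm and signal to noise per printed spot across three slides.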 Particulars: FSTL3 binding, higher = more signal.
Chain of Follistatin-related protein 3 (Homo sapiens) (O95633 whole entry, looked up): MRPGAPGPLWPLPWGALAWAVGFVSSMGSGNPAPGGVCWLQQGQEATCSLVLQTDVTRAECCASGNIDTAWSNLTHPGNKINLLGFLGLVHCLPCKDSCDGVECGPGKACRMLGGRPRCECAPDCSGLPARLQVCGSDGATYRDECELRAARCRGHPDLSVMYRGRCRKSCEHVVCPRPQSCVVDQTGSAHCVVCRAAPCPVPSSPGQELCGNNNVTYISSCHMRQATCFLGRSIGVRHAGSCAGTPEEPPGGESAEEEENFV
Assay [19] deals with Dickkopf-related protein 1 (Homo sapiens) (UniProt O94907). The experiment in a line: small molecules binding DKK1 protein – biochemical, small-molecule microarray, 635 nm fluorescence scan, primary screen (AID 1106).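 Further: score merges emission near 667 nm with signal to noise over three replicate slides.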 Particulars: higher = more signal.
Chain of Dickkopf-related protein 1 (Homo sapiens) (O94907 whole entry, looked up): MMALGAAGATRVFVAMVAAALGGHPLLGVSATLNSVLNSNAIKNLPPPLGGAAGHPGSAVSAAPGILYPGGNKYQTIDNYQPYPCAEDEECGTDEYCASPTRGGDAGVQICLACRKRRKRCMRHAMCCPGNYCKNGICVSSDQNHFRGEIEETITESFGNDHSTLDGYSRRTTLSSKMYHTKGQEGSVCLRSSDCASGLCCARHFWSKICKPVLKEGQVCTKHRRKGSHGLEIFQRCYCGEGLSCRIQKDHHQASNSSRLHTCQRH
Assay [20] deals with Inhibin beta A chain (activin A). The experiment in a line: small molecules binding activin A – biochemical, small-molecule microarray, 635 nm fluorescence scan, primary screen (AID 1107).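 Further: mouse activin A protein probed at 4.33 µg/mL on printed slides; score merges bound-protein fluorescence near 667 nm with spot signal-to-noise.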 The conditions noted are these: INHBA, higher = more signal.

Chain of Fibroblast growth factor 10 (Homo sapiens) (O15520 whole entry, looked up): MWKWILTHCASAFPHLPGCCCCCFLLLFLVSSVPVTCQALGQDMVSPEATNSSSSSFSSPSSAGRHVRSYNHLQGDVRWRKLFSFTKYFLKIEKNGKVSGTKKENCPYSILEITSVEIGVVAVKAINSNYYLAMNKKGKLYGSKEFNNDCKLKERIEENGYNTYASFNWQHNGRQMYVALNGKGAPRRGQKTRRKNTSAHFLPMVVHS

Take `C=C(/C(=C/C[C@H](OC(C)=O)c1ccc(CO)o1)c1cnc2ccccc2c1)C(C)C`: the composite z-score in assay [1] is 1.54; in assay [5], 2.64; in [7] it was -0.044; in [8], 1.6; in [9], 1.02; in assay [10], -0.0172. For the same molecule, the composite z-score in assay [11] is 1.1; in assay [12], -0.151; in assay [13], -0.483; in assay [15], 1.44; in [16], 1.21; in assay [17], 0.845. Also, the composite z-score came to 1.58 in assay [18], 0.643 in assay [19] and 1.52 in assay [20]. Further, the z-score was -0.816 (inactive) in [2]; -1.13 (inactive) in [3]; 0.171 (inactive) in [4]; 0.243 (inactive) in assay [6]; 0.652 (inactive) in [14].

Regarding `CCCC=C(CCC)[C@@H](NC(=O)c1cccs1)c1ccc(C(=O)OC)cc1`, the composite z-score in [1] was -1.88; in assay [5] it was 0.905; in [7], 1.18; in assay [8], 0.542; in assay [9] it was 0.587; in assay [10] it was 0.925. The composite z-score in assay [11] amounted to 0.366; in assay [12], 1.96; in [13], 0.824; in [15], 1.31; in assay [16], 0.625; in assay [17] it was 0.782. Further, the figures for the composite z-score in assay [18], in assay [19] and in assay [20] were 0.89, 0.473 and -0.032, respectively. The z-score was -0.0214 (inactive) in [2]; 0.598 (inactive) in assay [3]; -0.0964 (inactive) in [4]; -0.0658 (inactive) in [6]; -0.571 (inactive) in assay [14].

`CC1CC/C=C\[C@H]2OC34C=CCN(Cc5ccccc5)C(=O)[C@H]3N(C(CO)C(C)C)C(=O)[C@@H]4C2C(=O)O1` (stereo not given in full): the composite z-score in assay [1] is -0.856; in assay [5], 0.251; in [7] it was -0.0042; in [8], -0.964; in [9], -1.1; in assay [10], 0.244. Moreover, the composite z-score in [11] was 0.659; in assay [12], -0.239; in [13], 0.146; in assay [15] it was -0.871; in assay [16] it was -0.484; in assay [17], -0.471. Further, the figures for the composite z-score in [18], in [19] and in assay [20] were -0.902, -0.415 and 1.09, respectively. The z-score in assay [2] is 0.0869 (inactive); in assay [3], -0.978 (inactive); in assay [4], 0.101 (inactive); in assay [6], 0.154 (inactive); in [14], -0.124 (inactive).

Regarding `NC(=O)[C@@]1(Cc2ccccc2)COC(c2ccc(OCCCO)cc2)=N1`, the composite z-score in assay [1] is -0.57; in assay [5] it was 3.05; in [7] it was -0.0736; in assay [8], -0.555; in [9], -0.537; in [10], -0.136. Further, the composite z-score was 0.0491 in [11]; 0.618 in assay [12]; 0.836 in assay [13]; 0.594 in [15]; -0.923 in assay [16]; -0.377 in assay [17]. The composite z-score in assay [18] is -0.807; in [19], -0.636; in assay [20] it was 0.663. For the same molecule, the z-score was 1.2 (inactive) in assay [2]; 0.196 (inactive) in [3]; 1.19 (inactive) in assay [4]; 1.05 (inactive) in [6]; 0.444 (inactive) in assay [14].

`CC(CO)N1C(=O)[C@@H]2[C@H]3C(=O)OCC=C[C@H]3OC23C=CCN(Cn2nnc4ccccc42)C(=O)[C@@H]13` (stereo not given in full): the composite z-score in [1] was -0.533; in assay [5], -0.444; in assay [7] it was -0.185; in assay [8] it was -0.746; in assay [9], -0.652; in [10] it was -0.292. Moreover, the composite z-score is 0.996 in assay [11]; -0.162 in assay [12]; 0.238 in assay [13]; -0.78 in [15]; -0.778 in assay [16]; -1.29 in [17]. Moreover, the composite z-score in assay [18] is -1.13; in assay [19], -0.586; in assay [20], 0.647. In addition, the z-score in assay [2] is -0.596 (inactive); in [3] it was -0.225 (inactive); in assay [4], -0.473 (inactive); in assay [6] it was -0.333 (inactive); in assay [14], 1.12 (inactive).
